# Values joined by “and” are separate entries in the source; they are usually repeats but may differ in a detail not shown here. Identical values can stand only once. Among all 5,700 compounds or so, about 85 (1%) were called active. Cut-off read from the data, not from the text of the source: active = p53-positive nuclei above about 36% (passing the limit was not always enough); inactive = the rest. The entries come from a sample that favours actives as a whole. The source holds several records for some structures; these can differ, active in one and inactive in another.
# Tests used:
# [1] = nuclear p53 accumulation, HPV+ cells – imaging, p53-positive nuclei imaging, 24 h, 48 h (AID 1508601); settings: 24/48 h
# [2] = molecular target: Cellular tumor antigen p53 (Homo sapiens) (UniProt P04637); test: as above; settings: 24/48 h, stronger effect = higher value
# [3] = measured here: cell number at 24 h, Library stock concentration: 3.33 mM
# [4] = measured here: cell number at 48 h, Library stock concentration: 3.33 mM
# [5] = Library stock concentration: 3.33 mM
# [6] = measured here: p53 positive nuclei at 24 h, Library stock concentration: 3.33 mM
# [7] = measured here: cell number at 24 h, Library stock concentration: 10 mM
# [8] = measured here: cell number at 48 h, Library stock concentration: 10 mM
# [9] = Library stock concentration: 10 mM
# [10] = measured here: p53 positive nuclei at 24 h, Library stock concentration: 10 mM
# [11] = measured here: cell number at 24 h, concentration not given here
# [12] = measured here: cell number at 48 h, concentration not given here
# [13] = measured here: p53 positive nuclei at 24 h, concentration not given here
# Cellular tumor antigen p53 (Homo sapiens), sequence (P04637 whole entry, looked up): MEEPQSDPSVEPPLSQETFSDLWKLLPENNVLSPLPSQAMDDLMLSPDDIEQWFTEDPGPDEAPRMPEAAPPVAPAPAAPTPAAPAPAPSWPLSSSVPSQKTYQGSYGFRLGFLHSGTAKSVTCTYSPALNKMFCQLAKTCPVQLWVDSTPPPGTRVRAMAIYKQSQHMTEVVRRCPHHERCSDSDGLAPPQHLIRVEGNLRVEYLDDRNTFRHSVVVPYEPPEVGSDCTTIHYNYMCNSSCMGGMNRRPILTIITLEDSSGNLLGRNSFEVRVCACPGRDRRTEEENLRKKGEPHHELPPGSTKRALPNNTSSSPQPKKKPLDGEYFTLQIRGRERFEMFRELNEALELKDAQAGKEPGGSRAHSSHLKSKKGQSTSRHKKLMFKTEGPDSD
compound,measurement,setting,value
COc1ccc(F)c(F)c1C(=O)c1cnc(NC2CCN(S(C)(=O)=O)CC2)nc1N,"nuclei count, normalised",[1]; [3],43.7%
same,"nuclei count, normalised",[1]; [4],27.7%
same,"p53-positive nuclei, normalised",[2]; [5],67.1% (active)
same,"p53-positive nuclei, normalised",[2]; [6],73.8%
Cc1cc(OCCCS(C)(=O)=O)cc(C)c1-c1cccc(COc2ccc3c(c2)OCC3CC(=O)O)c1 (stereo not given),"nuclei count, normalised","[1]; measured here: cell number at 24 h, Library stock concentration: 46 uM",101%
same,"nuclei count, normalised","[1]; measured here: cell number at 24 h, Library stock concentration: 278 uM",107%
same,"nuclei count, normalised","[1]; measured here: cell number at 24 h, Library stock concentration: 1.67 mM",104%
same,"nuclei count, normalised",[1]; [3],125%
same,"nuclei count, normalised",[1]; [7],103%
same,"nuclei count, normalised","[1]; measured here: cell number at 48 h, Library stock concentration: 46 uM",105%
same,"nuclei count, normalised","[1]; measured here: cell number at 48 h, Library stock concentration: 278 uM",104%
same,"nuclei count, normalised","[1]; measured here: cell number at 48 h, Library stock concentration: 1.67 mM",104%
same,"nuclei count, normalised",[1]; [4],119%
same,"nuclei count, normalised",[1]; [8],103%
same,"p53-positive nuclei, normalised",[2]; Library stock concentration: 46 uM,-0.0206% (inactive)
same,"p53-positive nuclei, normalised",[2]; Library stock concentration: 278 uM,-0.0568% (inactive)
same,"p53-positive nuclei, normalised",[2]; Library stock concentration: 1.67 mM,-0.0557% (inactive)
same,"p53-positive nuclei, normalised",[2]; [5],-0.149% (inactive)
same,"p53-positive nuclei, normalised",[2]; [9],0.322% (inactive)
same,"p53-positive nuclei, normalised","[2]; measured here: p53 positive nuclei at 24 h, Library stock concentration: 46 uM",-0.152%
same,"p53-positive nuclei, normalised","[2]; measured here: p53 positive nuclei at 24 h, Library stock concentration: 278 uM",0.151%
same,"p53-positive nuclei, normalised","[2]; measured here: p53 positive nuclei at 24 h, Library stock concentration: 1.67 mM",-0.156%
same,"p53-positive nuclei, normalised",[2]; [6],-0.546%
same,"p53-positive nuclei, normalised",[2]; [10],-0.0299%
O=C(O)/C=C/CCCCCCCCC(=O)O,"nuclei count, normalised",[1]; [11],111%
same,"nuclei count, normalised",[1]; [12],107%
same,"p53-positive nuclei, normalised",[2]; concentration not given here,0.0752% (inactive)
same,"p53-positive nuclei, normalised",[2]; [13],0.0107%
C=C1C(=O)OC(CCCCCCCC)C1C(=O)O (stereo not given),"nuclei count, normalised","[1]; measured here: cell number at 24 h, Library stock concentration: 500 nM",115%
same,"nuclei count, normalised","[1]; measured here: cell number at 24 h, Library stock concentration: 1.5 uM",107%
same,"nuclei count, normalised","[1]; measured here: cell number at 24 h, Library stock concentration: 4.6 uM",111%
same,"nuclei count, normalised","[1]; measured here: cell number at 24 h, Library stock concentration: 13.7 uM",112%
same,"nuclei count, normalised","[1]; measured here: cell number at 24 h, Library stock concentration: 41 uM",108%
same,"nuclei count, normalised","[1]; measured here: cell number at 24 h, Library stock concentration: 123 uM",110%
same,"nuclei count, normalised","[1]; measured here: cell number at 24 h, Library stock concentration: 370 uM",116%
same,"nuclei count, normalised","[1]; measured here: cell number at 24 h, Library stock concentration: 1.111 mM",116%
same,"nuclei count, normalised","[1]; measured here: cell number at 24 h, Library stock concentration: 3.333 mM",114%
same,"nuclei count, normalised",[1]; [7],106%
same,"nuclei count, normalised","[1]; measured here: cell number at 48 h, Library stock concentration: 500 nM",112%
same,"nuclei count, normalised","[1]; measured here: cell number at 48 h, Library stock concentration: 1.5 uM",108%
same,"nuclei count, normalised","[1]; measured here: cell number at 48 h, Library stock concentration: 4.6 uM",109%
same,"nuclei count, normalised","[1]; measured here: cell number at 48 h, Library stock concentration: 13.7 uM",110%
same,"nuclei count, normalised","[1]; measured here: cell number at 48 h, Library stock concentration: 41 uM",105%
same,"nuclei count, normalised","[1]; measured here: cell number at 48 h, Library stock concentration: 123 uM",108%
same,"nuclei count, normalised","[1]; measured here: cell number at 48 h, Library stock concentration: 370 uM",116%
same,"nuclei count, normalised","[1]; measured here: cell number at 48 h, Library stock concentration: 1.111 mM",114%
same,"nuclei count, normalised","[1]; measured here: cell number at 48 h, Library stock concentration: 3.333 mM",112%
same,"nuclei count, normalised",[1]; [8],107%
same,"p53-positive nuclei, normalised",[2]; Library stock concentration: 500 nM,0.247% (inactive)
same,"p53-positive nuclei, normalised",[2]; Library stock concentration: 1.5 uM,-0.0382% (inactive)
same,"p53-positive nuclei, normalised",[2]; Library stock concentration: 4.6 uM,-0.0805% (inactive)
same,"p53-positive nuclei, normalised",[2]; Library stock concentration: 13.7 uM,-0.0825% (inactive)
same,"p53-positive nuclei, normalised",[2]; Library stock concentration: 41 uM,0.00899% (inactive)
same,"p53-positive nuclei, normalised",[2]; Library stock concentration: 123 uM,-0.155% (inactive)
same,"p53-positive nuclei, normalised",[2]; Library stock concentration: 370 uM,0.0153% (inactive)
same,"p53-positive nuclei, normalised",[2]; Library stock concentration: 1.111 mM,-0.0515% (inactive)
same,"p53-positive nuclei, normalised",[2]; Library stock concentration: 3.333 mM,0.104% (inactive)
same,"p53-positive nuclei, normalised",[2]; [9],0.0835% (inactive)
same,"p53-positive nuclei, normalised","[2]; measured here: p53 positive nuclei at 24 h, Library stock concentration: 500 nM",-0.115%
same,"p53-positive nuclei, normalised","[2]; measured here: p53 positive nuclei at 24 h, Library stock concentration: 1.5 uM",0.12%
same,"p53-positive nuclei, normalised","[2]; measured here: p53 positive nuclei at 24 h, Library stock concentration: 4.6 uM",-0.0584%
same,"p53-positive nuclei, normalised","[2]; measured here: p53 positive nuclei at 24 h, Library stock concentration: 13.7 uM",-0.0585%
same,"p53-positive nuclei, normalised","[2]; measured here: p53 positive nuclei at 24 h, Library stock concentration: 41 uM",0.0028%
same,"p53-positive nuclei, normalised","[2]; measured here: p53 positive nuclei at 24 h, Library stock concentration: 123 uM",-0.115%
same,"p53-positive nuclei, normalised","[2]; measured here: p53 positive nuclei at 24 h, Library stock concentration: 370 uM",-0.0115%
same,"p53-positive nuclei, normalised","[2]; measured here: p53 positive nuclei at 24 h, Library stock concentration: 1.111 mM",0.0471%
same,"p53-positive nuclei, normalised","[2]; measured here: p53 positive nuclei at 24 h, Library stock concentration: 3.333 mM",0.103%
same,"p53-positive nuclei, normalised",[2]; [10],-0.112%
Nc1ccccc1NC(=O)CCCCCCC(=O)Nc1ccccc1,"nuclei count, normalised",[1]; [11],102%
same,"nuclei count, normalised",[1]; [12],99.7%
same,"p53-positive nuclei, normalised",[2]; concentration not given here,-0.185% (inactive)
same,"p53-positive nuclei, normalised",[2]; [13],-0.135%
O=C(CCCCCCC(=O)Nc1ccccc1)NO,"nuclei count, normalised","[1]; measured here: cell number at 24 h, Library stock concentration: 80 uM",112%
same,"nuclei count, normalised","[1]; measured here: cell number at 24 h, Library stock concentration: 400 uM",108% and 112%
same,"nuclei count, normalised","[1]; measured here: cell number at 24 h, Library stock concentration: 2 mM",91.7% and 119%
same,"nuclei count, normalised",[1]; [3],78.1%
same,"nuclei count, normalised",[1]; [7],48.6% and 60.7%
same,"nuclei count, normalised",[1]; [11],97.6%
same,"nuclei count, normalised","[1]; measured here: cell number at 48 h, Library stock concentration: 80 uM",108% and 95.5%
same,"nuclei count, normalised","[1]; measured here: cell number at 48 h, Library stock concentration: 400 uM",95.7% and 94.9%
same,"nuclei count, normalised","[1]; measured here: cell number at 48 h, Library stock concentration: 2 mM",94.4% and 101%
same,"nuclei count, normalised",[1]; [4],74.5%
same,"nuclei count, normalised",[1]; [8],30.2% and 39.7%
same,"nuclei count, normalised",[1]; [12],95.7%
same,"p53-positive nuclei, normalised",[2]; Library stock concentration: 80 uM,0.114% (inactive) and -0.578% (inactive)
same,"p53-positive nuclei, normalised",[2]; Library stock concentration: 400 uM,-0.0686% (inactive) and -0.456% (inactive)
same,"p53-positive nuclei, normalised",[2]; Library stock concentration: 2 mM,1.4% (inactive) and -0.595% (inactive)
same,"p53-positive nuclei, normalised",[2]; [5],4.65% (inactive)
same,"p53-positive nuclei, normalised",[2]; [9],53.5% (active) and 27.2% (inactive)
same,"p53-positive nuclei, normalised",[2]; concentration not given here,0.0822% (inactive)
same,"p53-positive nuclei, normalised","[2]; measured here: p53 positive nuclei at 24 h, Library stock concentration: 80 uM",0.178% and -0.162%
same,"p53-positive nuclei, normalised","[2]; measured here: p53 positive nuclei at 24 h, Library stock concentration: 400 uM",-0.0144% and -0.0685%
same,"p53-positive nuclei, normalised","[2]; measured here: p53 positive nuclei at 24 h, Library stock concentration: 2 mM",2.42% and 0.0577%
same,"p53-positive nuclei, normalised",[2]; [6],8.5%
same,"p53-positive nuclei, normalised",[2]; [10],65.2% and 32.1%
same,"p53-positive nuclei, normalised",[2]; [13],0.00812%
Cc1ccc(NC(=O)CCCCCC(=O)Nc2ccccc2N)cc1,"nuclei count, normalised",[1]; [11],111%
same,"nuclei count, normalised",[1]; [12],104%
same,"p53-positive nuclei, normalised",[2]; concentration not given here,-0.139% (inactive)
same,"p53-positive nuclei, normalised",[2]; [13],-0.0721%

# Reference: PubChem BioAssay AID1508601 (ICCB-Longwood Screening Facility, Harvard Medical School, 2020)
